# In ChEMBL document CHEMBL2218924, “A broad activity screen in support of a chemogenomic map for kinase signalling research and drug discovery” (Biochem J, 2013):
# How the values were obtained:
# [1] = molecular target: Homeodomain-interacting protein kinase 2 (Homo sapiens) (UniProt Q9H2X6); details: at 10 µM
# [2] = molecular target: Homeodomain-interacting protein kinase 3 (Homo sapiens) (UniProt Q9H422); details: at 1 µM
# [3] = molecular target: Homeodomain-interacting protein kinase 3 (Homo sapiens) (UniProt Q9H422); details: at 10 µM
# [4] = molecular target: T1, Serine/threonine-protein kinase haspin (Homo sapiens) (UniProt Q8TF76); details: at 1 µM
# T1 sequence (whole entry): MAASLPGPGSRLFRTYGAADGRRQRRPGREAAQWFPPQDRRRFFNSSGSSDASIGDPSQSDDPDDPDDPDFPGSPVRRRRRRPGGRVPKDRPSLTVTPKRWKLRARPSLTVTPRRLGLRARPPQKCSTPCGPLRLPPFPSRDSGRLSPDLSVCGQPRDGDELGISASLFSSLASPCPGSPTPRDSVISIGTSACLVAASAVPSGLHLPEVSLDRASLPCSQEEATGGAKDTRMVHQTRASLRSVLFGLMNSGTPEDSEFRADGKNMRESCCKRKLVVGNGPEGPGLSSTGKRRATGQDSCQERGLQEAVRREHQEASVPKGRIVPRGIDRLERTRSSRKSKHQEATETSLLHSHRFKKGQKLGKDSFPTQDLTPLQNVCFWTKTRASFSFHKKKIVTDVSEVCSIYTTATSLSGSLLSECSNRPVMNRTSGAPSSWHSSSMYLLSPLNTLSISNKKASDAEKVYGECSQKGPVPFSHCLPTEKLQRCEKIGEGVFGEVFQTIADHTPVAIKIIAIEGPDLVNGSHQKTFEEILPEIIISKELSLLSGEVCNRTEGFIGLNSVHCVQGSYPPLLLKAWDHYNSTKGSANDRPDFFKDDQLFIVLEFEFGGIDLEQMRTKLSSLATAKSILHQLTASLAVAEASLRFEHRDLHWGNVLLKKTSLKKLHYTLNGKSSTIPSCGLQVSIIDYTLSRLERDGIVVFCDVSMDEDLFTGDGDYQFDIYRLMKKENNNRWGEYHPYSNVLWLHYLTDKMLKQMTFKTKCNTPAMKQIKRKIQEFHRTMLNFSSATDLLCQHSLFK
# [5] = molecular target: T1, Serine/threonine-protein kinase haspin (Homo sapiens); details: at 10 µM
# [6] = molecular target: Tyrosine-protein kinase HCK (Homo sapiens) (UniProt P08631); details: at 1 µM
# Sequence of Tyrosine-protein kinase HCK (Homo sapiens) (P08631 2-526 limits assumed): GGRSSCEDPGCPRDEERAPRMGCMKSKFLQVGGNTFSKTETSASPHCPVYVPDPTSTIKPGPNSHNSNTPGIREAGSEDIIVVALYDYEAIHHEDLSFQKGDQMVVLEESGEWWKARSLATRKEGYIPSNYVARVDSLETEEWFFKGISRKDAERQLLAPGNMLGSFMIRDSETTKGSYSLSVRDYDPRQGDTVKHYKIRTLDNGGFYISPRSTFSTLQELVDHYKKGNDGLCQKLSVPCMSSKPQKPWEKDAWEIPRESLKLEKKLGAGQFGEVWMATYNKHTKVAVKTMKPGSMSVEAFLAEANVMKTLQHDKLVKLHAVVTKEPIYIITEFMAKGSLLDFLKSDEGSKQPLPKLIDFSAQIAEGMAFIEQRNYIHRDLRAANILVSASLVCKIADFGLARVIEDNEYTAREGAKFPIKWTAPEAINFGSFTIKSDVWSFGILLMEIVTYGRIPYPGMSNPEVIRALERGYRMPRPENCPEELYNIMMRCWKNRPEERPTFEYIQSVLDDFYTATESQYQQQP
# [7] = molecular target: Tyrosine-protein kinase HCK (Homo sapiens) (UniProt P08631); details: at 10 µM
# [8] = molecular target: Tyrosine-protein kinase HCK (Homo sapiens) (UniProt P08631); details: at 1 µM; remark: listed apart in the source
# [9] = molecular target: Insulin-like growth factor 1 receptor (Homo sapiens) (UniProt P08069); details: at 1 µM
# Sequence of Insulin-like growth factor 1 receptor (Homo sapiens) (P08069 31-736 limits assumed): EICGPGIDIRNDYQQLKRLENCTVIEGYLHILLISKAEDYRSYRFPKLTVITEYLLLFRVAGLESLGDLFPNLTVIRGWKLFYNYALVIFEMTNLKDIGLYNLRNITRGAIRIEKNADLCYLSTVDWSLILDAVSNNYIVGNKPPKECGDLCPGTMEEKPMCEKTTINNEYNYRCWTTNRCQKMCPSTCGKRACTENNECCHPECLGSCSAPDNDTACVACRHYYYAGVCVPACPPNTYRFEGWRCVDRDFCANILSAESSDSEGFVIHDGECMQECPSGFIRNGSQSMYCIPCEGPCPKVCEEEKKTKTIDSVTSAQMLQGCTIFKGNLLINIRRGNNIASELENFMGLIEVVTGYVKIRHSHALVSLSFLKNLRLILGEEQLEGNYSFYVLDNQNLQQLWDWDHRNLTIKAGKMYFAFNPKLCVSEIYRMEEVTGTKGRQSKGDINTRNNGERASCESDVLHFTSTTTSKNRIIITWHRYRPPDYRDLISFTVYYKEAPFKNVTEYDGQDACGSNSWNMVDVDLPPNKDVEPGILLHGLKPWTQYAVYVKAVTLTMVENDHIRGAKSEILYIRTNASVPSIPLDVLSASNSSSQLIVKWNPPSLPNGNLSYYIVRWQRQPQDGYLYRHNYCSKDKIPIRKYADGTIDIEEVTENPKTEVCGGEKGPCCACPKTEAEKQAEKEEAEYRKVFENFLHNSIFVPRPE
# Sequence of Insulin-like growth factor 1 receptor (Homo sapiens) (P08069 741-1367 limits assumed): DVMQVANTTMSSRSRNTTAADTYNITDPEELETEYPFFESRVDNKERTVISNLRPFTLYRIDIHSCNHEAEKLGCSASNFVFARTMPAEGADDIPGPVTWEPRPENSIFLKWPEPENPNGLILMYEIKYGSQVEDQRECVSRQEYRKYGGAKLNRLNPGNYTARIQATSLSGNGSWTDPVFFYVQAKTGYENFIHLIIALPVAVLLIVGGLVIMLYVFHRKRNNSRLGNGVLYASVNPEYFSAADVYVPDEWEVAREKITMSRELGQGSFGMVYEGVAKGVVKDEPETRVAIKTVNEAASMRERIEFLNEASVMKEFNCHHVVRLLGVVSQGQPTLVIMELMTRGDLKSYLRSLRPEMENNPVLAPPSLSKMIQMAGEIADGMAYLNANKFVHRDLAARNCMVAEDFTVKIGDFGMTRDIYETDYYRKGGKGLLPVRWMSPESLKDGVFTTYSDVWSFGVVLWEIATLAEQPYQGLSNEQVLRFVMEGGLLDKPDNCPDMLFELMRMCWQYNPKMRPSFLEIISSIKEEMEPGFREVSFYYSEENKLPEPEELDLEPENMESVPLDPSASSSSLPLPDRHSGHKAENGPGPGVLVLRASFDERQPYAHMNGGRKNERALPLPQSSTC
# [10] = molecular target: Insulin-like growth factor 1 receptor (Homo sapiens) (UniProt P08069); details: at 10 µM
# [11] = molecular target: Protein kinase C eta type (Homo sapiens) (UniProt P24723); details: at 1 µM
# Sequence of Protein kinase C eta type (Homo sapiens) (P24723 whole entry): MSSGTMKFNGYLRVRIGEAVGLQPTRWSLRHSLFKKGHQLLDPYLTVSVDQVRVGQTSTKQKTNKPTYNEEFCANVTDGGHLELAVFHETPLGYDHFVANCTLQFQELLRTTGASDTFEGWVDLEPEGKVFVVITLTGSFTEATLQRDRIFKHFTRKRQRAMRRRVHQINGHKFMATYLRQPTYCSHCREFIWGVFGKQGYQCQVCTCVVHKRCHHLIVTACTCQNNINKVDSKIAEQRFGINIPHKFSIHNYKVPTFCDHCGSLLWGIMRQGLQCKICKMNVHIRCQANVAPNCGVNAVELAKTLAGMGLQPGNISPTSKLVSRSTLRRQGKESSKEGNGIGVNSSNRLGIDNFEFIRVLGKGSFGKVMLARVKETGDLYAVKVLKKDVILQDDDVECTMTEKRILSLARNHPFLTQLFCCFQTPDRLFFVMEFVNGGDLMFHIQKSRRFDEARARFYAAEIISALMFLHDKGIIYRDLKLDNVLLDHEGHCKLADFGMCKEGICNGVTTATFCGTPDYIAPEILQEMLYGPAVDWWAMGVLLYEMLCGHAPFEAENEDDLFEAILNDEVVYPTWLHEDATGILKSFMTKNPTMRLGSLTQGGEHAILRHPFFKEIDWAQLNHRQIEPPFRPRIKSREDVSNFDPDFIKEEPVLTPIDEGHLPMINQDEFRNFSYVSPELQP
# [12] = molecular target: Protein kinase C eta type (Homo sapiens) (UniProt P24723); details: at 10 µM
# [13] = molecular target: Protein kinase C theta type (Homo sapiens) (UniProt Q04759); details: at 1 µM
# [14] = molecular target: Protein kinase C theta type (Homo sapiens) (UniProt Q04759); details: at 10 µM
# [15] = molecular target: T2, Serine/threonine-protein kinase D1 (Homo sapiens) (UniProt Q15139); details: at 1 µM
# T2 sequence (whole entry): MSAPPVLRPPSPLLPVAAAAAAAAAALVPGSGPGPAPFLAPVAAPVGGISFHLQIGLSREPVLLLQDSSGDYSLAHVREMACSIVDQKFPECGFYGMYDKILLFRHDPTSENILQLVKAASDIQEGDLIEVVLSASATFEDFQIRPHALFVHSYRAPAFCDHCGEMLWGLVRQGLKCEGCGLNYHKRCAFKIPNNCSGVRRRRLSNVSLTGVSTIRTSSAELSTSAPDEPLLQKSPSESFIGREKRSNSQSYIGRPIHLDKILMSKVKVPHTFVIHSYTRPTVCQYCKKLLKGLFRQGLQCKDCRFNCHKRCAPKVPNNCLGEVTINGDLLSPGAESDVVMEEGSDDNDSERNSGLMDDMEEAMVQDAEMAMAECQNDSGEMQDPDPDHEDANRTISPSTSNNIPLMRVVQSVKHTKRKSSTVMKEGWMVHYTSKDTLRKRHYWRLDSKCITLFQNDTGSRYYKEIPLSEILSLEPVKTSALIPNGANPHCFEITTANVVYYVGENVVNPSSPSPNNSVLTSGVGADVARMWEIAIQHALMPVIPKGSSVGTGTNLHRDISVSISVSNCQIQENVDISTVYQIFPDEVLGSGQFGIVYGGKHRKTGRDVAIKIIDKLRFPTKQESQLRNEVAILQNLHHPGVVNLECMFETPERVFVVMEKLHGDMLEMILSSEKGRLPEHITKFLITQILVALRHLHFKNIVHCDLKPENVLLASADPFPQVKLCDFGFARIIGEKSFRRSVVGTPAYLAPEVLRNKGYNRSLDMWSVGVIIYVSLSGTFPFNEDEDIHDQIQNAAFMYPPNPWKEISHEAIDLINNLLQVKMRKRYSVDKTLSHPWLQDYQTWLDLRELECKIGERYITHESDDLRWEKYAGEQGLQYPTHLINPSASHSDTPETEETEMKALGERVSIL
# [16] = molecular target: T2, Serine/threonine-protein kinase D1 (Homo sapiens); details: at 10 µM
# [17] = molecular target: Tyrosine-protein kinase HCK (Homo sapiens) (UniProt P08631); details: at 10 µM; remark: listed apart in the source
# [18] = molecular target: T3, Protein kinase C iota type (Homo sapiens) (UniProt P41743); details: at 10 µM
# T3 sequence (whole entry): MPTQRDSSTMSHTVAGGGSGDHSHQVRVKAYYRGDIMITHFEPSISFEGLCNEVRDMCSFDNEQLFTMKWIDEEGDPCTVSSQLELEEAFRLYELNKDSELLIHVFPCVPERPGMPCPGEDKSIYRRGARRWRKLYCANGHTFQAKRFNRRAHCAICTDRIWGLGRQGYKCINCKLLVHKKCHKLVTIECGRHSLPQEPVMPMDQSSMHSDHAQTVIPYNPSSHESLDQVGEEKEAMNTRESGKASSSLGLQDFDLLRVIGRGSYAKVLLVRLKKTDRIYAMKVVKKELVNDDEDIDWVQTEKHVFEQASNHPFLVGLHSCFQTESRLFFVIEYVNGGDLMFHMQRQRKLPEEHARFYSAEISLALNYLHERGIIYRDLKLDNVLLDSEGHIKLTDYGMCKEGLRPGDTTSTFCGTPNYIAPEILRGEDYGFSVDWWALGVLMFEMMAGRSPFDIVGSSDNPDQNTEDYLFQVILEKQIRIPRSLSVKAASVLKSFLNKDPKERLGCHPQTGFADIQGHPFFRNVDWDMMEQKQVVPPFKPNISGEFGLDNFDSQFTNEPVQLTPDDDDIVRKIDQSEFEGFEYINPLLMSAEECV
# [19] = molecular target: T4, Protein kinase C zeta type (Homo sapiens) (UniProt Q05513); details: at 10 µM
# T4 sequence (whole entry): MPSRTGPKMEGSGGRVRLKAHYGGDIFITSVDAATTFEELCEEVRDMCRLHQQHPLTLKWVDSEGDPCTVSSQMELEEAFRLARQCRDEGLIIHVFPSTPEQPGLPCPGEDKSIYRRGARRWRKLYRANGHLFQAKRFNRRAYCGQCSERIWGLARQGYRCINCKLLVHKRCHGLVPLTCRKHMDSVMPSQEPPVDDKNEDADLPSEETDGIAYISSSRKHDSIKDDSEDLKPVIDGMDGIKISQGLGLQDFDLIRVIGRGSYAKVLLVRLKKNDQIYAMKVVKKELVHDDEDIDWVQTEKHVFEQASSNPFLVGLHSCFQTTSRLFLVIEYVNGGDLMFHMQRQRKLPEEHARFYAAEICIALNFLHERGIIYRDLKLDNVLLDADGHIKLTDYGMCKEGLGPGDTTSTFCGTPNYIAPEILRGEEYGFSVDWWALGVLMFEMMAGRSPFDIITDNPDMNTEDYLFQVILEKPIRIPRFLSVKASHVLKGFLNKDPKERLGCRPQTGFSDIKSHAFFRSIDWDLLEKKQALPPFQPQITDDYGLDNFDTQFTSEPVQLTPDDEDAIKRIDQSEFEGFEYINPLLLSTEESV
# [20] = molecular target: T3, Protein kinase C iota type (Homo sapiens); details: at 1 µM
# Sequence of Homeodomain-interacting protein kinase 3 (Homo sapiens) (Q9H422 whole entry, looked up): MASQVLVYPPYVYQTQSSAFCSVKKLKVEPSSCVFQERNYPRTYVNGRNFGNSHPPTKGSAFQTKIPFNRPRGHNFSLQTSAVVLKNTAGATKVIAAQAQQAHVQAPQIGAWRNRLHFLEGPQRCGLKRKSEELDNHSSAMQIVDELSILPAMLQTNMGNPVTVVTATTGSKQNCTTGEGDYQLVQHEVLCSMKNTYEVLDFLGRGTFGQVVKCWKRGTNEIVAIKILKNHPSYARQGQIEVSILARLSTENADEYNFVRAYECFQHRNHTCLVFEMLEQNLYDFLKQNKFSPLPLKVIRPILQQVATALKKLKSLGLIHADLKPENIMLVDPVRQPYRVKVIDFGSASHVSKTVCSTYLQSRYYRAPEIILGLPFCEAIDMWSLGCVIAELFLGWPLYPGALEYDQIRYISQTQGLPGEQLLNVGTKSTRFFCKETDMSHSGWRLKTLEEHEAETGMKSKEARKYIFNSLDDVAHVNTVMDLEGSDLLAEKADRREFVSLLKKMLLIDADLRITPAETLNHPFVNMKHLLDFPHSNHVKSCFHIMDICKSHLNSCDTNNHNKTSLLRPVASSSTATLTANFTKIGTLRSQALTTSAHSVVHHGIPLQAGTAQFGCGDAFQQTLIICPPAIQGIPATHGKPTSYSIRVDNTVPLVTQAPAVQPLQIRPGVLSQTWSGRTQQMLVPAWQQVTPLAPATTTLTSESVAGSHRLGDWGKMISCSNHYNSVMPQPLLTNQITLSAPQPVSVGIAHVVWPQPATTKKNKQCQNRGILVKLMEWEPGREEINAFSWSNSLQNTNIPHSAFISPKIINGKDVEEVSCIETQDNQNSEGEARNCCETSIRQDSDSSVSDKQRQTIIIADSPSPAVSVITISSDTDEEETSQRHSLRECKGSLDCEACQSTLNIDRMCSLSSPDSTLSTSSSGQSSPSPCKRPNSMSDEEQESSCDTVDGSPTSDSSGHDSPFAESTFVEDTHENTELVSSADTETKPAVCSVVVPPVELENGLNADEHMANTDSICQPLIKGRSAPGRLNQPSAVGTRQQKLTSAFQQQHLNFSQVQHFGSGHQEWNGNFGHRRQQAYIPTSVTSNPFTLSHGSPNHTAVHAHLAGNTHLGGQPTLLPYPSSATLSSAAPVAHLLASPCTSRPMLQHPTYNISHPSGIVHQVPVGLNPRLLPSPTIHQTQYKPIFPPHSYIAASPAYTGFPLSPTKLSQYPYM
# Sequence of Homeodomain-interacting protein kinase 2 (Homo sapiens) (Q9H2X6 whole entry, looked up): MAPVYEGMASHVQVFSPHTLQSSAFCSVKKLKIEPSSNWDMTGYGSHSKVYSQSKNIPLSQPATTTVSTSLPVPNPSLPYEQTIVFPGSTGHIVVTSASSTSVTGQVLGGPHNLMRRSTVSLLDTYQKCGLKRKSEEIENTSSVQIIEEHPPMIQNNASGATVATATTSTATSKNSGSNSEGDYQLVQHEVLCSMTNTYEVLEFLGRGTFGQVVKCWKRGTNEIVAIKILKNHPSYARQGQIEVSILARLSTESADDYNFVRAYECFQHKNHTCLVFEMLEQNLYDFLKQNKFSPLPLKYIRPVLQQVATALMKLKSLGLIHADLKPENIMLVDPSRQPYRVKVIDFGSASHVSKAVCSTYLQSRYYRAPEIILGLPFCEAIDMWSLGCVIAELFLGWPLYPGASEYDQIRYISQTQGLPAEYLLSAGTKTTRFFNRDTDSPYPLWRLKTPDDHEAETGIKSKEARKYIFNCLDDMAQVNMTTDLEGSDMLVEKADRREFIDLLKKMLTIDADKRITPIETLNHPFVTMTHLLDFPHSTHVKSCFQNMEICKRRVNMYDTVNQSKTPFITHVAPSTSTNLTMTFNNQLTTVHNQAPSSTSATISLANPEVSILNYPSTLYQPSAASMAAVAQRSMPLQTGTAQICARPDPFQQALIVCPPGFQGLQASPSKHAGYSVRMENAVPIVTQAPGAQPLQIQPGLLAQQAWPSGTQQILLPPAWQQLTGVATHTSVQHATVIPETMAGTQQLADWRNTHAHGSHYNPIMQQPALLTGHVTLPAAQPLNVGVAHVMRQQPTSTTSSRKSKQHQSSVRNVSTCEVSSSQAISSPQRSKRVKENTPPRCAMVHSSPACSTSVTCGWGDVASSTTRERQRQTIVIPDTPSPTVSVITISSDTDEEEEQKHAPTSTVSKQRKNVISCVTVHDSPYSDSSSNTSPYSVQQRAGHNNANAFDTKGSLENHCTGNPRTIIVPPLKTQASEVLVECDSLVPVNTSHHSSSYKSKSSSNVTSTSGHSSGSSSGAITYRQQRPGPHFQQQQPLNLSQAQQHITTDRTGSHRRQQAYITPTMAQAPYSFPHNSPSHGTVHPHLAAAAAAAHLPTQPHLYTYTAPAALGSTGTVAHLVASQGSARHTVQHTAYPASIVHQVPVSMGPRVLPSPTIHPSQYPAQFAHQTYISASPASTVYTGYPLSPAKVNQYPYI
SMILES,residual activity [1],residual activity [2],residual activity [3],residual activity [4],residual activity [5],residual activity [6],residual activity [7],residual activity [8],residual activity [9],residual activity [10],residual activity [11],residual activity [12],residual activity [13],residual activity [14],residual activity [15],residual activity [16],residual activity [17],residual activity [18],residual activity [19],residual activity [20]
COc1cc(OC)c(/C=C2\C(=O)Nc3ccccc32)c(OC)c1,96%,103%,98%,70%,61%,89%,69%,93%,93%,133%,94%,94%,85%,90%,84%,90%,,,,
c1cc(-c2cnn3cc(-c4ccc(OCCN5CCCCC5)cc4)cnc23)ccn1,14%,,45%,38%,4%,64%,18%,32%,,143%,106%,,,,,54%,4%,86%,,
O=C1Nc2ccc3ncsc3c2/C1=C/c1c[nH]cn1,4%,31%,4%,3%,1%,58%,19%,67%,132%,68%,23%,5%,49%,10%,5%,4%,24%,73%,53%,85% (inactive)
CCn1cnc2c(Nc3cccc(Cl)c3)nc(N[C@@H]3CCCC[C@@H]3N)nc21,47%,99%,80%,48%,3%,24%,4%,24%,95%,123%,93%,80%,71%,23%,97%,61%,4%,,,
O=[N+]([O-])/C=C/c1ccc2c(c1)OCO2,,101%,99%,128%,115%,85%,73%,,131%,121%,100%,72%,95%,93%,91%,88%,94%,76%,114%,93% (inactive)
COc1cc2ncnc(Nc3ccc(OCc4ccccc4)cc3)c2cc1OC,84%,100%,96%,77%,45%,35%,19%,90%,120%,129%,109%,97%,124%,114%,93%,113%,83%,68%,108%,95% (inactive)
COC(=O)[C@@]1(O)C[C@H]2O[C@]1(C)n1c3ccccc3c3c4c(c5c6ccccc6n2c5c31)C(=O)NC4,-1%,54%,-4%,8%,5%,3%,1%,1%,77%,14%,36%,7%,10%,5%,1%,0%,4%,69%,8%,107% (inactive)
COc1ccc2c(c1)/C(=C/c1cnc[nH]1)C(=O)N2,,,49%,37%,13%,71%,33%,,,128%,,,,,,,49%,,,
COc1ccc2c(c[n+](C)c3c4cc5c(cc4ccc23)OCO5)c1OC,86%,,,,69%,92%,60%,95%,138%,131%,,,90%,66%,110%,61%,92%,81%,75%,98% (inactive)
CC(C)[C@H](CO)Nc1nc(Nc2cccc(Cl)c2)c2ncn(C(C)C)c2n1,36%,,77%,100%,94%,20%,4%,30%,98%,136%,100%,90%,70%,26%,81%,86%,4%,,117%,
O=C1NC(=O)c2c1c1c3ccccc3n3c1c1c2c2ccccc2n1C1CCC3O1,26%,-2%,-2%,50%,22%,76%,94%,92%,73%,,89%,81%,7%,13%,87%,49%,83%,,,
N/C(=N\[N+](=O)[O-])N/N=C\c1ccc(-c2cccc([N+](=O)[O-])c2)o1,83%,,,97%,80%,70%,49%,,,76%,84%,83%,,,,,,,98%,
CN[C@@H]1C[C@H]2O[C@@](C)([C@@H]1OC)n1c3ccccc3c3c4c(c5c6ccccc6n2c5c31)C(=O)NC4,,74%,27%,,,0%,,,,,,,,,,,,,,
O=C1c2ccccc2-c2nc3nnnn3nc21,,,,,74%,,76%,,129%,83%,117%,83%,,,104%,106%,,,108%,
CC(C)(C)c1cc(C=C(C#N)C#N)cc(Br)c1O,71%,101%,98%,105%,54%,77%,8%,102%,130%,101%,,,103%,75%,98%,117%,,,101%,107% (inactive)
CCc1nc(-c2ccc(OC)cc2)[nH]c1-c1ccncc1,,,,45%,4%,72%,64%,115%,112%,128%,105%,73%,108%,105%,,,104%,105%,104%,107% (inactive)
O=c1[nH]c2ccccc2n1C1CCN(Cc2ccc(-c3nc4cc5[nH]cnc5cc4nc3-c3ccccc3)cc2)CC1,64%,97%,91%,76%,49%,91%,42%,102%,125%,39%,120%,83%,104%,109%,96%,97%,91%,90%,97%,87% (inactive)
C[S+]([O-])c1ccc(-c2nc(-c3ccc(F)cc3)c(-c3ccncc3)[nH]2)cc1 (stereo not given),100%,110%,102%,88%,35%,105%,52%,93%,102%,117%,79%,77%,105%,104%,123%,66%,61%,101%,111%,105% (inactive)
